# Tested on: Trypanosoma cruzi
# Experiment: Trypanosoma cruzi phosphomannomutase and mannose-1-phosphate guanylyltransferase assay
# Assay type: functional
# Parameters: scale not given: direction of the effect not stated beside the values
# Conditions: 10 µM
row,SMILES,Percent Effect [%]
1,CCn1cc(Br)c(C(=O)NCc2cccnc2)n1,0.885
2,CCNC(=O)N1CCCCC1CCO (stereo not given),5.99
3,Cc1ccc(CN2Cc3c(C(=O)N(C)C)nn(C)c3C2)s1,6.75
4,COc1ccc(-n2ccc(C(=O)N3CCC(C(N)=O)C3)n2)cc1 (stereo not given),-4.55
5,CC(C)(C)C(=O)NCCC(=O)NC(C)(C)c1ccc2c(c1)OCCO2,-0.783
6,Cn1ncc2c(NCCOc3ccc(F)cc3)nc(C3CCCC3)nc21,9.79
7,O=C(CCc1ccsc1)NCC1CCN(c2ccccc2)C1 (stereo not given),-6.51
8,CC(NC(=O)COc1nc(C(C)(C)C)no1)c1ccco1 (stereo not given),4.25
9,CCOCCN1CCN(Cc2nnc(C3CC3)o2)CC1CC (stereo not given),8.03
10,Cc1nccc(CNC(=O)NCCOc2ccc(F)c(F)c2)n1,4.25
11,COC[C@]12COC[C@H]1CN(Cc1cc(OC)cc(OC)c1)C2,4.59
12,CN(C)CC(=O)N1CCC2(CC1)CN(c1ccsc1)C(=O)CO2,-4.33
13,COc1ccc(-c2nnc(SC(C)C(=O)NC3CC3)[nH]2)c(OC)c1 (stereo not given),2.63
14,Cc1cc(NC(=O)CCN2CCCC2Cn2cncn2)no1 (stereo not given),-0.718
15,CCN(CC)c1ccc(C(=O)NCc2cccnc2-n2cncn2)cn1,1.86
16,O=C(c1ccco1)N1CCOCC2(C1)CN(c1ccccc1)C(=O)CO2 (stereo not given),-3.86
17,O=C(Cc1ccc2c(c1)CCO2)N1CCCCC1Cn1cccn1 (stereo not given),2.24
18,CCCc1cc(=O)[nH]c2nnc(SCC(=O)NCc3ccc(C)cc3)n12,3.33
19,CCc1cnc(CN(C(C)=O)C2CCN(CCc3cnn(C)c3)C2)o1 (stereo not given),-1.21
20,Cc1nc(C)n(CC2CCCN(CCc3ccncc3)C2)n1 (stereo not given),2.35

row,SMILES,Percent Effect [%]
1,CCS(=O)(=O)N(C)C(=O)c1cc(C)n(-c2cccc(OC)c2)c1C,3.68
2,CCN(Cc1cccc(Cl)c1)Cc1nc2c(cnn2C)c(=O)[nH]1,-0.49
3,Cc1cc(-c2cnn(CCNC(=O)C3CCCO3)c2C2CC2)on1 (stereo not given),5.34
4,COc1ccc(NC(=O)N2CCCC2c2ccco2)cc1OC (stereo not given),-4.24
5,Cn1cnc2c1C(COCC1CCOCC1)CN(C1CCOCC1)C2 (stereo not given),-2.76
6,CCC(C)NC(=O)Cc1c(C)nc2c(c1C)c(=O)[nH]n2C (stereo not given),3.44
7,CN(C)C(=O)CN1C[C@@H]2CC[C@H](C1)N(Cc1cccc(Cl)c1Cl)C2,2.58
8,Cn1ccc(CN2CCC(COC3CCCC3)CC2)cc1=O,2.15
9,Cn1cc(CCNC(=O)CCc2ccc3c(c2)OCO3)cn1,-9.75
10,Cc1cc(C(=O)N2CC[C@H](OCC3CC3)[C@@H]2Cc2cccnc2)no1,0.772
11,O=C(c1ccc(=O)[nH]n1)N1CC(c2nc(Cc3ccccc3)no2)C1,3.33
12,Cc1cnn(CC2CCCCN2C(=O)c2ccc3nnc(C)n3c2)c1 (stereo not given),-4.6
13,CN(Cc1ccco1)C(=O)[C@H]1CSCN1C(=O)OC(C)(C)C,5.7
14,c1csc(-c2nc(CNC3CCc4ncnn4C3)co2)c1 (stereo not given),-5.24
15,Cn1cc(CCNC(=O)NCc2nnc3n2CCC3)cn1,-1.6
16,Cc1nn(C)c(N(C)C)c1CNCc1cccnc1-n1cncn1,-4.21
17,Cn1ncc2c(=O)[nH]c(CN3CCCC3Cc3ccccc3)nc21 (stereo not given),9.62
18,COc1ccccc1CC1CCCN(CC(N)=O)C1 (stereo not given),0.0979
19,Cc1noc(C(C)C)c1C(=O)NCc1cc(F)cc(F)c1,-7.12
20,Cc1nc(CN(Cc2ccccc2)C2CCS(=O)(=O)C2)oc1C (stereo not given),5.32
